Experimental data: PubChem BioAssay AID1159580 (chemical genetic matrix, 2015)
Hit rate of the full screen: of about 5,500 compounds, about 2,000 (36%) were called active. Another 18% or so got no clear call; they are omitted. Cut-off read from the data, not from the text of the source: active = normalized growth mostly below about 0.91 (no sharp cut-off); inconclusive = no clear call, values can overlap the other calls; inactive = mostly above about 0.92. The list shows a part of the results.

Test: chemical genetic growth profiling, strain panel (AID 1159580);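 note: tested at 20 µM; growth read once vehicle control cultures reached saturation at 30 °C; 1 = growth at the plate median or of vehicle wells; lower values mean less growth of the strain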
Conditions: growth OD

Measured: normalized growth

COc1ccc(-c2cc(=O)c3ccccc3o2)cc1
inactive: S. cerevisiae deletion strains, locus YJR066W, strain TOR1, hits give low values 0.873 | S. cerevisiae deletion strains, locus YLR113W, strain HOG1, hits give low values 1.06 | S. cerevisiae deletion strains, locus YLR357W, strain rsc2, hits give low values 1.03 | S. cerevisiae deletion strains, locus YLR370C, strain arc18, hits give low values 0.922 | S. cerevisiae deletion strains, locus YMR125W, strain sto1, hits give low values 0.932 | S. cerevisiae deletion strains, locus YNL183C, strain NPR1, hits give low values 0.874 | S. cerevisiae deletion strains, locus YNL250W, strain rad50, hits give low values 0.921 | S. cerevisiae deletion strains, locus YOL012C, strain htz1 0.926 | S. cerevisiae deletion strains, locus YOR231W, strain MKK1, hits give low values 0.991 | S. cerevisiae deletion strains, locus YOR316C, strain cot1, hits give low values 0.925 | S. cerevisiae deletion strains, locus YPL106C, strain sse1, hits give low values 1.05 | S. cerevisiae deletion strains, locus YPL256C, strain CLN2, hits give low values 1.02 | S. cerevisiae deletion strains, locus YPR141C, strain kar3, hits give low values 0.94
active: S. cerevisiae deletion strains, locus YKL009W, strain mrt4, hits give low values 0.824 | S. cerevisiae deletion strains, locus YKL068W, hits give low values 0.93 | S. cerevisiae deletion strains, locus YKL085W, strain MDH1 (second series), hits give low values 0.914 | S. cerevisiae deletion strains, locus YKL085W, strain MDH1, hits give low values 0.914 | S. cerevisiae deletion strains, locus YKL160W, strain elf1, hits give low values 0.742 | S. cerevisiae deletion strains, locus YKR001C, strain vps1, hits give low values 0.354 | S. cerevisiae deletion strains, locus YKR026C, strain gcn3, hits give low values 0.92 | S. cerevisiae deletion strains, locus YKR091W, strain srl3, hits give low values 0.93 | S. cerevisiae deletion strains, locus YLL001W, strain dnm1, hits give low values 0.763 | S. cerevisiae deletion strains, locus YLL026W, hits give low values 0.9 | S. cerevisiae deletion strains, locus YLL041C, strain sdh2, hits give low values 0.927 | S. cerevisiae deletion strains, locus YLR027C, strain aat2, hits give low values 0.84 | S. cerevisiae deletion strains, locus YLR039C, strain RIC1, hits give low values 0.405 | S. cerevisiae deletion strains, locus YLR058C, strain SHM2, hits give low values 0.741 | S. cerevisiae deletion strains, locus YLR102C, strain apc9, hits give low values 0.916 | S. cerevisiae deletion strains, locus YLR221C, strain rsa3, hits give low values 0.749 | S. cerevisiae deletion strains, locus YLR258W, strain gsy2, hits give low values 0.823 | S. cerevisiae deletion strains, locus YLR262C, strain YPT6 (second series), hits give low values 0.538 | S. cerevisiae deletion strains, locus YLR262C, strain YPT6, hits give low values 0.406 | S. cerevisiae deletion strains, locus YLR268W, strain sec22, hits give low values 0.727 | S. cerevisiae deletion strains, locus YLR320W, strain mms22, hits give low values 0.449 | S. cerevisiae deletion strains, locus YLR330W, strain CHS5, hits give low values 0.659 | S. cerevisiae deletion strains, locus YLR342W, strain FKS1 (second series), hits give low values 0.512 | S. cerevisiae deletion strains, locus YLR342W, strain FKS1, hits give low values 0.861 | S. cerevisiae deletion strains, locus YLR371W, strain rom2, hits give low values 0.834 | S. cerevisiae deletion strains, locus YLR384C, strain iki3, hits give low values 0.916 | S. cerevisiae deletion strains, locus YLR418C, strain cdc73, hits give low values 0.612 | S. cerevisiae deletion strains, locus YML016C, strain PPZ1, hits give low values 0.89 | S. cerevisiae deletion strains, locus YML032C, strain rad52, hits give low values 0.697 | S. cerevisiae deletion strains, locus YML120C, strain ndi1, hits give low values 0.785 | S. cerevisiae deletion strains, locus YML124C, strain tub3, hits give low values 0.922 | S. cerevisiae deletion strains, locus YMR058W, strain fet3, hits give low values 0.804 | S. cerevisiae deletion strains, locus YMR078C, strain ctf18, hits give low values 0.753 | S. cerevisiae deletion strains, locus YMR129W, hits give low values 0.92 | S. cerevisiae deletion strains, locus YMR205C, strain PFK2, hits give low values 0.668 | S. cerevisiae deletion strains, locus YMR223W, strain ubp8, hits give low values 0.784 | S. cerevisiae deletion strains, locus YMR231W, strain pep5, hits give low values 0.921 | S. cerevisiae deletion strains, locus YMR307W, strain GAS1, hits give low values 0.397 | S. cerevisiae deletion strains, locus YNL067W, strain RPL9B, hits give low values 0.688 | S. cerevisiae deletion strains, locus YNL071W, strain lat1, hits give low values 0.48 | S. cerevisiae deletion strains, locus YNL153C, strain GIM3, hits give low values 0.615 | S. cerevisiae deletion strains, locus YNL209W, strain ssb2, hits give low values 0.873 | S. cerevisiae deletion strains, locus YNL233W, strain BNI4, hits give low values 0.629 | S. cerevisiae deletion strains, locus YNL248C, strain rpa49, hits give low values 0.833 | S. cerevisiae deletion strains, locus YNL271C, strain bni1, hits give low values 0.884 | S. cerevisiae deletion strains, locus YNL298W, strain CLA4, hits give low values 0.881 | S. cerevisiae deletion strains, locus YNL307C, strain MCK1, hits give low values 0.136 | S. cerevisiae deletion strains, locus YNL322C, strain KRE1 (second series), hits give low values 0.902 | S. cerevisiae deletion strains, locus YNL322C, strain KRE1, hits give low values 0.792 | S. cerevisiae deletion strains, locus YNR049C, strain mso1, hits give low values 0.914 | S. cerevisiae deletion strains, locus YNR052C, strain pop2, hits give low values 0.853 | S. cerevisiae deletion strains, locus YOL147C, strain pex11, hits give low values 0.819 | S. cerevisiae deletion strains, locus YOR001W, strain rrp6, hits give low values 0.809 | S. cerevisiae deletion strains, locus YOR061W, strain CKA2, hits give low values 0.851 | S. cerevisiae deletion strains, locus YOR069W, strain VPS5, hits give low values 0.729 | S. cerevisiae deletion strains, locus YOR070C, strain gyp1, hits give low values 0.818 | S. cerevisiae deletion strains, locus YOR080W, strain dia2, hits give low values 0.906 | S. cerevisiae deletion strains, locus YOR083W, strain WHI5, hits give low values 0.71 | S. cerevisiae deletion strains, locus YOR106W, strain vam3, hits give low values 0.733 | S. cerevisiae deletion strains, locus YOR136W, strain idh2, hits give low values 0.895 | S. cerevisiae deletion strains, locus YOR144C, strain elg1, hits give low values 0.911 | S. cerevisiae deletion strains, locus YOR184W, strain ser1, hits give low values 0.474 | S. cerevisiae deletion strains, locus YOR265W, strain rbl2, hits give low values 0.879 | S. cerevisiae deletion strains, locus YOR270C, strain vph1, hits give low values 0.328 | S. cerevisiae deletion strains, locus YOR290C, strain snf2, hits give low values 0.689 | S. cerevisiae deletion strains, locus YPL051W, strain arl3, hits give low values 0.674 | S. cerevisiae deletion strains, locus YPL078C, strain atp4, hits give low values 0.695 | S. cerevisiae deletion strains, locus YPL240C, strain hsp82, hits give low values 0.893 | S. cerevisiae deletion strains, locus YPL241C, strain CIN2, hits give low values 0.839 | S. cerevisiae deletion strains, locus YPR119W, strain clb2, hits give low values 0.93 | S. cerevisiae deletion strains, locus YPR163C, strain tif3, hits give low values 0.543 | S. cerevisiae deletion strains, locus YPR167C, strain met16, hits give low values 0.727 | S. cerevisiae deletion strains, strain wtn01, hits give low values 0.816 | S. cerevisiae strains, strain wild type, hits give low values 0.682
